# ± gives the standard deviation.
# Tested on: RAW-Dual (murine macrophage reporter line)
# Assay: IRF reporter (Lucia luciferase) activity fold change vs agonist alone; higher = enhanced IRF activity
# Details: modulator concentration 10 µM; agonist: LPS 0.1 ug/mL
# Method in brief: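 In 384-well plates holding 50 000 RAW-Dual murine macrophage reporter cells per well, compound at 10 μM final was pre-incubated for 1 hour at 37 °C, after which a PRR agonist was added overnight. Supernatant SEAP read with QUANTI-Blue at 620 nm absorbance reported NF-κB, and Lucia luciferase read with QUANTI-Luc luminescence reported IRF. Fold change values come from dividing each reporter signal by the mean of agonist-only control wells on the same plate, averaged over replicate plates with propagated errors.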
row,SMILES,IRF reporter
1,Cc1ccc(OCCCOc2cccc3cccnc23)c(Br)c1,0.935 ± 0.13
2,O=C(Cn1cnc([N+](=O)[O-])n1)Nc1cc(Oc2cccc(C(F)(F)F)c2)cc([N+](=O)[O-])c1,1.6 ± 0.14
3,COc1ccc(S(=O)(=O)N2CCC(c3ccccc3)S(=O)(=O)CC2)cc1Cl (stereo not drawn),1 ± 0.15

# Same assay, conditions: modulator concentration 10 µM; agonist: MPLA […]
row,SMILES,IRF reporter
1,COC(=O)C1C(=O)C(=CNc2ccccc2O)C(=O)CC1(C)C (stereo not drawn),1.02 ± 0.14
2,Cc1cc(OCCCOc2cccc3cccnc23)ccc1Cl,1.03 ± 0.27
3,CN(C)CCOC(c1ccccc1)c1ccccc1.Cl,1.03 ± 0.12
4,O=C(Nc1cccnc1)c1ccc(OC2CCOCC2)nc1,1.3 ± 0.14
5,CCOC(=O)C1=CC2(CC)CCCN3CCc4c(n1c1ccccc41)C32 (stereo not drawn),1.4 ± 0.21
6,CCOC(=O)C1=C(C)NC(C)=C(C(=O)OCC)C1c1ccc(F)cc1,4.4 ± 0.55
7,CC12CCC3c4ccc(O)cc4CCC3C1CC(O)C2O (stereo not drawn),1.44 ± 0.14
8,COC(CNS(=O)(=O)c1ccccc1Cl)c1cccc(F)c1 (stereo not drawn),0.736 ± 0.12
9,CN(C)CCC=C1c2ccccc2Sc2ccc(Cl)cc21.Cl,1.69 ± 0.16
10,CCCc1cc(=O)oc2cc(OCC(=O)OC)c(Cl)cc12,1.09 ± 0.18
11,CCOC(=O)c1ccccc1NC(=O)CN(c1cc(Cl)ccc1OC)S(C)(=O)=O,1.14 ± 0.14
12,Cc1c(OCC(F)(F)F)ccnc1CS(=O)c1nc2ccccc2[nH]1 (stereo not drawn),1.07 ± 0.096
13,COc1cc2c3cc1Oc1cc(ccc1O)OC1c4c(cc(OC)c(O)c4Oc4ccc(cc4)CC3N(C)CC2)CCN1C (stereo not drawn),1.34 ± 0.13
14,Cc1nc(Nc2ncc(C(=O)Nc3c(C)cccc3Cl)s2)cc(N2CCN(CCO)CC2)n1.O,0.656 ± 0.081
15,COc1cccc(CCc2ccccc2OCC(CN(C)C)OC(=O)CCC(=O)O)c1.Cl (stereo not drawn),0.984 ± 0.19
16,Nc1ccc(S(N)(=O)=O)cc1,0.904 ± 0.072
17,N#Cc1nc(-c2ccc(COc3ccccc3)o2)oc1N1CCCCC1,1.3 ± 0.14
18,O=C1OCCN1C1CCN(C(=O)C2(c3ccc(F)cc3)CC2)C1 (stereo not drawn),1.45 ± 0.51
19,Cl.O=C1Cc2cc(CCN3CCN(c4nsc5ccccc45)CC3)c(Cl)cc2N1,1.01 ± 0.076
20,COc1ccc(CNC(=O)NCC#CCOc2cccc(C(F)(F)F)c2)cc1OC,1.13 ± 0.29

row,SMILES,IRF reporter
1,CS(=O)(=O)N(CC(=O)Nc1ccccc1Br)c1ccc(Cl)c(C(F)(F)F)c1,1.2 ± 0.15
2,CN(C)CCCN(C(=O)Cc1ccc(F)cc1)c1nc2ccc(Cl)cc2s1.Cl,2.19 ± 0.47
3,CC1CN(Cc2ccccn2)CCC1=O (stereo not drawn),1.17 ± 0.12
4,C[C@@H](O[C@H]1OCCN(Cc2n[nH]c(=O)[nH]2)[C@H]1c1ccc(F)cc1)c1cc(C(F)(F)F)cc(C(F)(F)F)c1,1.04 ± 0.09
5,c1ccc(-c2ccc(C(c3ccccc3)n3ccnc3)cc2)cc1 (stereo not drawn),1.41 ± 0.15
6,CC(C)(C)NC[C@H](O)COc1nsnc1N1CCOCC1.O=C(O)/C=C\C(=O)O,1.21 ± 0.14
7,Cc1cccc(NC(=O)Cc2nnc(NC(=O)Nc3ccc(F)cc3)s2)c1,1.11 ± 0.15
8,Cc1ccc(C2(c3ccc(C)cc3)CC2C(=O)Nc2cccnc2)cc1 (stereo not drawn),0.91 ± 0.14
9,O=[N+]([O-])c1ccc(CSc2nc3ccccc3[nH]2)cc1,1.12 ± 0.11
10,O=C(Nc1cc2c(cc1Cl)OCCO2)c1cc(Cl)ccc1O,1.45 ± 0.23
11,O=C(NCCCO)C(=O)Nc1ccccc1F,1.46 ± 0.14
12,CC12CC3CC(C)(C1)CC(N)(C3)C2 [Prestw-978],0.844 ± 0.17
13,COc1ccc(N(CC(=O)NCCSCc2cccc(Cl)c2)S(C)(=O)=O)cc1Cl,0.974 ± 0.098
14,Cc1cnc2c(c1NCCCO)c(=O)n(C)c(=O)n2C,0.887 ± 0.21
15,CN(C)CCC=C1c2ccccc2C=Cc2ccccc21.Cl,1.18 ± 0.13
16,Cc1cn2c(nc1=O)OC1C(O)C(CO)OC12 (stereo not drawn),1.44 ± 0.4
17,CC1(C)CC(=O)C2=C(C1)OC(N)=C(C#N)C21CCCCC1,1.18 ± 0.14
18,Cc1ccc(OCCCOc2cccc3cccnc23)c(Br)c1,0.981 ± 0.21
19,O=C(Cn1cnc([N+](=O)[O-])n1)Nc1cc(Oc2cccc(C(F)(F)F)c2)cc([N+](=O)[O-])c1,1.51 ± 0.21
20,COc1ccc(S(=O)(=O)N2CCC(c3ccccc3)S(=O)(=O)CC2)cc1Cl (stereo not drawn),1.21 ± 0.32
